Active and inactive are the calls of the source.
Experiments:
[1] = compound effects on lung adenocarcinoma cell viability – A549, calcein-AM fluorescence, 48 h, basal, profiling panel (AID 1162); settings: higher = more signal
[2] = compound effects on differentiated 3T3-L1 adipocyte viability – cell-based, 3T3-L1 adipocytes, calcein-AM fluorescence, 48 h, basal, profiling panel (AID 1163); settings: 3T3-L1 adipocytes viability, higher = more signal
[3] = compound effects on hepatocellular carcinoma cell viability – HepG2, calcein-AM fluorescence, 48 h, basal, profiling panel (AID 1164); settings: higher = more signal
[4] = compound effects on multiple myeloma cell viability – MM1S, calcein-AM fluorescence, 48 h, basal, profiling panel (AID 1165); settings: higher = more signal;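 also: viability of MM1S multiple myeloma cells under basal unstimulated conditions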
[5] = calcein-AM signal in unstimulated myeloma cells – cell-based, calcein-AM fluorescence, 48 h, PK04 Diversity Set, profiling panel (AID 1166); settings: RPMI8226 myeloma viability, higher = more signal;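 also: cells grown under basal conditions without added stimulus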
[6] = JC-1 mitochondrial signal, unstimulated HepG2 cells – cell-based, JC-1 fluorescence, 24 h, 100 nL compound, profiling panel (AID 1167); settings: HepG2 mitochondrial potential, higher = more signal
[7] = JC-1 mitochondrial signal, unstimulated adipocytes – cell-based, JC-1 fluorescence, 3T3-L1 adipocytes, 24 h, 100 nL compound, profiling panel (AID 1168); settings: JC-1 mitochondrial fluorescence, higher = more signal, called active from +8 up or from −8 down
[8] = JC-1 mitochondrial signal, unstimulated myeloma cells – cell-based, JC-1 fluorescence, RPMI8226, 24 h, 100 nL compound, profiling panel (AID 1169); settings: JC-1 mitochondrial potential fluorescence, higher = more signal
[9] = JC-1 mitochondrial signal, unstimulated MM1S myeloma – cell-based, JC-1 fluorescence, 24 h, 100 nL compound, profiling panel (AID 1170); settings: MM1S mitochondrial potential, higher = more signal
[10] = resazurin metabolic signal in A549 cells – cell-based, resazurin fluorescence, 24 h, PK04 Diversity Set, profiling panel (AID 1171); settings: A549 viability, higher = more signal, called active from +8 up or from −8 down
Also: test concentration not given here.

Structure (SMILES) | z-score [1] | z-score [2] | z-score [3] | z-score [4] | z-score [5] | z-score [6] | z-score [7] | z-score [8] | z-score [9] | z-score [10]
O=[N+]([O-])c1ccc(C[n+]2ccc(-c3ccc(CO)cc3)cc2)o1 | 0.0994 | 0.511 | -1.19 | 0.266 | -1.19 | -1.48 | -0.886 (inactive) | 0.187 | -0.425 | -0.335 (inactive)
COCC(=C=CC[C@@H](O)c1ccccc1OCCO)C[C@@H](O)c1ccccn1 | 0.0929 | 0.158 | -0.0698 | -0.591 | 0.211 | -0.95 | -0.99 (inactive) | 0.0537 | -0.952 | -0.709 (inactive)
CC1CC/C=C\[C@H]2OC34C=CCN(c5ccc(Cl)cc5)C(=O)[C@H]3N(C(CO)C(C)C)C(=O)[C@]4(C)C2C(=O)O1 (stereo not given in full) | 0.109 | -1.06 | 0.453 | 0.955 | -0.105 | -0.174 | -0.21 (inactive) | -0.362 | 0.00224 | -0.392 (inactive)
O=C1CSC(c2cccc([N+](=O)[O-])c2)N1c1ccccc1 (stereo not given) | -0.295 | -0.23 | 1.71 | 1.31 | -0.566 | 1.04 | 1.05 (inactive) | 0.0369 | -0.779 | -0.292 (inactive)
COc1cccc(C[C@H]2C[C@@H](CO[Si](C(C)C)(C(C)C)C(C)C)N3C(=O)[C@]4(C(C)=O)O[C@]23[C@H]2C(=O)N(C)C(=O)[C@H]24)c1 | -2.16 | -0.206 | -3.45 | -2.93 | -4.26 | 1.49 | 0.207 (inactive) | -1.05 | -1.96 | -1.41 (inactive)
COCCOC(=O)N1C(=O)[C@@]2(c3cc(C#CC4(O)CCCCCC4)ccc31)[C@H](C(=O)N1CCN(c3ncccn3)CC1)[C@H]1C(=O)O[C@H](c3ccccc3)[C@H](c3ccccc3)N1[C@@H]2c1ccc(O)cc1 | 1.09 | 0.146 | 0.871 | -1.12 | -0.372 | -0.641 | 0.799 (inactive) | -0.57 | 0.532 | 0.445 (inactive)
CCCC[C@@H](O)C1=C(COc2ccccc2)Cn2c(=O)n(-c3ccccc3)c(=O)n2[C@H]1CO | 0.753 | 0.409 | -0.0994 | 0.356 | -1.02 | -0.368 | 0.334 (inactive) | 0.42 | 0.277 | -0.515 (inactive)
COCCCNC(=O)[C@@]1(Cc2ccccc2CN=[N+]=[N-])N=C(c2ccc(OCCCO)cc2)O[C@H]1c1ccccc1N=[N+]=[N-] | -0.121 | -0.0406 | 0.35 | -1.34 | -3.87 | 1.36 | 1.98 (inactive) | -1.06 | -0.156 | -1.47 (inactive)
COc1cc(C(O)C2C=CC3C(=O)NC(=O)C3N2Nc2ccc(Cl)cc2Cl)cc(OC)c1OC (stereo not given) | -0.797 | 0.349 | -0.751 | 0.192 | -1.44 | -0.359 | -1.63 (inactive) | -0.82 | 0.483 | -0.315 (inactive)
COCCCNC(=O)[C@@H]1c2ccccc2C(=O)N(c2ccc(C)cn2)[C@H]1c1ccc(CO)cc1 | 0.212 | 1.23 | -0.357 | -1.04 | -0.57 | -0.569 | -0.916 (inactive) | 0.83 | 0.484 | -0.708 (inactive)
O=C1O[C@H](c2ccccc2)[C@H](c2ccccc2)N2[C@H]1[C@@H](C(=O)N1CCCCCCC1)[C@]1(C(=O)Nc3ccc(C#CCCO)cc31)[C@H]2c1ccc(OCCO)cc1 | -0.84 | 0.162 | 0.409 | -0.276 | -0.105 | -0.0749 | -0.962 (inactive) | -0.737 | -0.919 | 1.93 (inactive)
CCCN1C(=O)[C@@H]2Cc3c([nH]c4ccccc34)[C@@H](c3cccc(O)c3)N2C1=O | -0.362 | 0.407 | -1.81 | 0.342 | -0.178 | -1.45 | 0.137 (inactive) | -0.137 | -0.211 | 0.264 (inactive)
C=CC[C@]1(C(=O)N(C)C)N=C(c2ccc(OCCCO)cc2)O[C@H]1c1ccccc1 | 0.203 | 1.17 | -0.308 | -0.27 | -1.19 | 1.5 | 0.644 (inactive) | -0.741 | -1.33 | 1.32 (inactive)
C=CC[C@@]1(C(=O)NCCN2CCOCC2)N=C(c2ccc(OCCCO)cc2)O[C@@H]1c1ccccc1 | -0.181 | 0.458 | -0.253 | 0.672 | 0.418 | 0.603 | -0.672 (inactive) | 0.574 | 0.4 | 1.28 (inactive)
COCCOC(=O)N1C(=O)[C@@]2(c3ccccc31)[C@H](c1ccccc1OCCO)N1[C@H](c3ccccc3)[C@H](c3ccccc3)OC(=O)[C@H]1[C@@H]2C(=O)N1CCc2cc(OC)c(OC)cc2C1 | -0.322 | 1.09 | -0.628 | -1.87 | -1.49 | 0.822 | 0.977 (inactive) | -0.337 | -0.582 | -0.395 (inactive)
C[N+](C)(C)CCCC[C@@H]1NC(=O)[C@@H]2C[C@H](C(=O)O)[C@H](c3cccc(OCCO)c3)N2C1=O | 1.58 | 0.185 | 0.403 | 0.305 | 0.367 | 2.43 | 0.204 (inactive) | 0.423 | 0.17 | 1.13 (inactive)
